The text below walks through data of PubChem BioAssay (NCI).

Holding throughout (experiment): NCI-60 one-dose screen, 48 h (100 = growth as untreated, 0 = no growth, -100 = all killed)
What all share (details): 10 µM unless noted

The subject of experiment [1] is NCI-H23 lung.
In experiment [2] the test system is NCI-H226 lung.
Experiment [3] has as its system NCI-H322M lung.
For experiment [4], the system named is HOP-62 NSCLC.
Experiment [5] relates to NCI-H460 lung.
Experiment [6] has as its system HOP-92 NSCLC.
Experiment [7] concerns NCI-H522 lung.
For experiment [8], the system named is 786-0 renal.
Experiment [9] concerns COLO 205 colon.
The subject of experiment [10] is A549/ATCC NSCLC.

Compounds without any hit were thinned out: in the full panel of roughly 83,000, 20% have a hit.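 Each cell line was grown in a 96-well plate and treated with one concentration of compound for 48 hours. Values below 10 were considered active.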 A number with no mark means an inactive call. The source made the active and inactive calls.

On to `COc1ccc(C(=S)N2CCN(c3ccc(Cl)cc3)CC2)cc1`, for which the growth was 101% in experiment [1]; 96% in experiment [2]; 89.3% in experiment [3]; 97.8% in [4]; 105% in experiment [5]; 89.9% in experiment [6]. In addition, the growth in experiment [7] is 75.6%; in [8], 92.5%; in [9] it was 103%.
Turning to `Cc1ccc2c(-n3nc(C#N)c(C#N)c3N)cc(=O)[nH]c2c1`, the growth was 88.9% in experiment [1]; 78.7% in [2]; 66.8% in experiment [3]; 68.1% in experiment [4]; 81.1% in [5]; 84.3% in experiment [6]. Besides, the growth is 77% in [7], 91% in experiment [10], 85.3% in [8] and 97.8% in experiment [9].
`COc1ccc(N2CCN(C(=O)c3sc4nc(C)c(Br)c(C)c4c3N)CC2)cc1`: the growth in experiment [1] is 99.4%; in experiment [2] it was 74.2%; in experiment [3], 88%; in experiment [4], 80%; in [5], 105%; in [6] it was 88.9%. Moreover, the growth was 89.2% in [7], 91.1% in experiment [10], 99.7% in [8] and 107% in [9].
Turning to `O=C1/C(=C/c2ccccn2)NC(=S)N1c1ccccc1Cl`, the growth in experiment [1] is 56.4%; in experiment [2], 78.3%; in experiment [3], 66.7%; in [4], 38.9%; in experiment [5], 31.2%; in experiment [6] it was 102%. Moreover, the growth in experiment [7] was 58.1%; in [10] it was 51%; in experiment [8], 31.8%; in [9] it was 66.4%.
Turning to `CCN1C(=O)N(CC)C2C1NC(=S)N2/N=C/c1ccc(OC)cc1` (centres undefined), the growth in experiment [1] is 74.9%; in [2], 78.8%; in [3], 79.4%; in experiment [4] it was 59.5%; in experiment [5], 26.1%; in [6], 70.5%. The growth in experiment [7] was 16.8%; in experiment [10], 41.7%; in [8], 62.1%; in [9], 41.7%.
For the compound `Cn1c(=O)c2[nH]c(SCC(=O)Nc3ccc(C(=O)/C=C/c4ccccc4Cl)cc3)nc2n(C)c1=O`, the growth in experiment [1] is 98.1%; in experiment [2] it was 93.1%; in experiment [3], 97.6%; in experiment [4], 90.4%; in experiment [5], 102%; in experiment [6] it was 65%. The growth in experiment [7] is 94.3%; in experiment [10], 86.7%; in [8], 88.3%; in experiment [9], 117%.
Turning to `CC/C=C\CCC/C=C1/C(=O)C=C[C@@H]1C/C=C\CCCC(=O)OC`, the growth in experiment [1] was 34.9%; in [2], 77%; in experiment [3], 101%; in experiment [4], 42.3%; in experiment [5], 52.4%; in [6], 83.4%. Moreover, the growth in experiment [7] was 11.7%; in experiment [10], 79%; in experiment [8] it was 69.3%; in experiment [9], 49.7%.
As to `C=C1C(=O)O[C@H]2[C@H]1CC/C(COC(=O)/C=C\C(=O)NCc1ccc(Cn3c(=O)sn(CCCCC)c3=O)cc1)=C\CC[C@@]1(C)O[C@@H]21`, the growth in experiment [1] was 87.4%; in experiment [2], 104%; in experiment [3] it was 101%; in experiment [4], 104%; in experiment [5], 97.8%; in experiment [6] it was 89.7%. Further, the growth is -7.84% (active) in [7], 97.5% in [10], 62.8% in [8] and 19.3% in [9].
Take `NC(N)=NS(=O)(=O)c1ccc(NC2=C(I)C(=O)c3ncccc3C2=O)cc1`: the growth in [1] was 89.9%; in [2], 86.7%; in experiment [3] it was 109%; in experiment [4], 111%; in experiment [5], 103%; in [6], 115%. Also, the growth was 81% in experiment [7], 110% in experiment [8] and 112% in experiment [9].
With `COc1cc(/C=N/Nc2ccc(Br)cc2)cc(OC)c1OC`, the growth in experiment [1] was 75.8%; in experiment [2] it was 80.1%; in [3], 66.3%; in experiment [4] it was 93.1%; in experiment [5], 31.1%; in experiment [6], 98.2%. Further, the results for the growth in experiment [7], in [8] and in [9] were 39.8%, 77.8% and 86.9%, respectively.
Regarding `COc1ccc2c(c1)/C(=N/c1n[nH]c(=S)s1)C(=O)N2`, the growth in [1] is 93%; in experiment [2], 96.8%; in [3] it was 91.8%; in experiment [4], 99.9%; in [5], 92.9%; in experiment [6], 92.8%. The results for the growth in [7], in [8] and in [9] were 76.3%, 105% and 118%, respectively.
For the compound `COC(=O)CC[C@@H]1O[C@@H](c2ccc(F)cc2)[C@@H](O)[C@H]1O`, the growth is 103% in experiment [1]; 101% in experiment [2]; 106% in experiment [3]; 104% in experiment [4]; 109% in experiment [5]; 93.9% in [6]. Also, the growth in experiment [7] is 99.7%; in [10], 112%; in experiment [8] it was 105%; in experiment [9], 110%.
Turning to `COc1cc(OC)cc(-c2ccc(-c3ccc(C(=N)N)o3)o2)c1`, the growth in [1] is 76.6%; in [2], 84.8%; in [3] it was 71.2%; in [4], 81.4%; in experiment [5], 6.91% (active); in experiment [6], 69.2%. Besides, the growth in [7] was 57.6%; in experiment [10], 47.1%; in experiment [8] it was 69%; in experiment [9], -61.5% (active).
Consider `Cc1ccnc(Nc2ccc([N+](=O)[O-])c(NCCN3CCOCC3)n2)c1`, for which the growth in experiment [1] is 42%; in experiment [2] it was 24.5%; in [3] it was 50.2%; in experiment [4], 40.8%; in experiment [5] it was 6.8% (active); in [6] it was 138%. Also, the growth in experiment [7] is 20.9%; in experiment [10], 19.6%; in [8], 24.8%; in experiment [9] it was -45.4% (active).
For `CCCCNC(=O)c1cc([N+](=O)[O-])cc(C2CCCCC2)c1O`, the growth in experiment [1] was 8.28% (active); in [2], 29.5%; in [3] it was 55.3%; in experiment [4], 57.7%; in [5] it was 30%; in [6] it was -13.6% (active). Further, the growth in experiment [7] was 25.4%; in experiment [10], 32%; in experiment [8], 40.7%; in experiment [9] it was 56.4%.
Take `N#Cc1cccc(C2C3=C(COC3=O)N(CCO)c3cc4c(cc32)CCC4)c1` (centres undefined): the growth in experiment [1] is 23.3%; in experiment [2], 28.4%; in [3] it was 34.2%; in experiment [4], 26.3%; in experiment [5], 3.78% (active); in [6], 43%. For the same compound, the growth in experiment [7] was -3.91% (active); in experiment [10], 12.3%; in experiment [8], 24%; in experiment [9], -26.1% (active).
Regarding `C=C(CNCCc1ccc(O)cc1)[C@@H]1CC[C@]2(CO)CC[C@]3(C)[C@H](CC[C@@H]4[C@@]5(C)CCC(=O)C(C)(C)[C@@H]5CC[C@]43C)[C@@H]12`, the growth is 65.7% in [1]; 93.1% in experiment [2]; 63.2% in experiment [3]; 84.4% in experiment [4]; -48.8% (active) in [5]; 35.1% in experiment [6]. For the same compound, the growth in experiment [7] is 29.2%; in experiment [8] it was 44.7%; in [9], -55.6% (active).
For the compound `COc1ccc(-c2nc3c(N)c(CO)cnc3s2)cc1`, the growth in experiment [1] was 86.7%; in experiment [2] it was 41.6%; in experiment [3], 76%; in experiment [4], 100%; in experiment [5] it was 97.6%; in [6], 77%. In addition, the growth was 92.1% in [7], 95% in experiment [8] and 104% in experiment [9].
On to `O=C(N/N=C/c1cc(Cl)ccc1O)c1ccccc1Nc1ccnc(C(F)(F)F)c1`, for which the growth in [1] is 37.9%; in experiment [2], -1.12% (active); in experiment [3] it was 19.9%; in experiment [4], 30.4%; in experiment [5], 4.73% (active); in experiment [6], 14%. The growth is 50.9% in experiment [7], 27.2% in experiment [8] and 14.1% in experiment [9].
For `O=C(NC1CC(F)C1)c1cc2cccnc2n1-c1ccc(Cl)c(Cl)c1` (centres undefined), the growth in experiment [1] was 100%; in [2], 103%; in [3], 97.3%; in [4], 98.9%; in experiment [5] it was 101%; in experiment [6], 83%. Further, the growth in [7] was 88.5%; in experiment [10], 96.5%; in experiment [8], 95.2%; in experiment [9] it was 109%.
Consider `N#C/C(=C\C=C\c1ccc(-c2cc(Cl)ccc2Cl)o1)c1nc2ccccc2s1`, for which the growth in experiment [1] is 83.7%; in [2], 78.3%; in experiment [3], 95%; in experiment [4], 87.7%; in [5], 103%; in experiment [6] it was 89.1%. Besides, the figures for the growth in [7], in experiment [8] and in experiment [9] were 94.4%, 102% and 92.9%, respectively.
Turning to `CC(=O)OC(c1ccccc1)C1CCOC1=O` (centres undefined), the growth in experiment [1] was 93.8%; in experiment [2], 93.6%; in [3], 106%; in experiment [4], 99.2%; in [5] it was 109%; in experiment [6], 93.2%. For the same compound, the growth is 78.1% in experiment [7], 99% in experiment [10], 94.8% in experiment [8] and 170% in [9].
Regarding `CCOc1ccc(-n2nc(C(=O)NCc3ccccc3OC)nc2-c2cc(OC)c(OC)c(OC)c2)cc1`, the growth was 60.7% in experiment [1]; 62.5% in experiment [2]; 52.4% in [3]; 62.2% in experiment [4]; 30.5% in experiment [5]; 29% in experiment [6]. The growth in [7] was 35.7%; in [8] it was 41.5%; in [9] it was 30.3%.
For `CN(CCCNC(=O)Cc1ccc2ccc3cccc4ccc1c2c34)CCCNc1cc(-c2ccc3ccccc3c2)nc2ccccc12`, the growth is -82.1% (active) in experiment [1]; -39.5% (active) in [2]; -83.2% (active) in experiment [3]; -85.9% (active) in experiment [4]; -73.9% (active) in [5]; -88.8% (active) in [6]. For the same compound, the growth is -42.9% (active) in experiment [7], 1.17% (active) in experiment [10], -80.2% (active) in [8] and -77.3% (active) in experiment [9].
Consider `CC(=O)ON1CCCC(P(=O)(OCCSC(=O)C(C)(C)C)OCCSC(=O)C(C)(C)C)C1=O` (centres undefined), for which the growth in experiment [1] is 45.9%; in [2], 33.6%; in experiment [3] it was 46.1%; in experiment [4] it was 32%; in experiment [5], 16.1%; in [6], 29.4%. Further, the growth was 28.9% in experiment [7], 33.5% in [10], 19.1% in experiment [8] and 27.5% in experiment [9].
As to `O=c1ccc(=O)n(-c2nc(-c3ccc([N+](=O)[O-])cc3)cs2)[nH]1`, the growth in experiment [1] was 90.7%; in experiment [2], 96.3%; in experiment [3], 104%; in experiment [4], 107%; in [5], 102%; in experiment [6], 103%. In addition, the figures for the growth in experiment [7], in experiment [8] and in experiment [9] were 95.8%, 81.3% and 105%, respectively.
Turning to `COc1ccccc1C(=O)Nc1cccc(NC(=O)c2ccoc2C)c1`, the growth in experiment [1] is 47.5%; in experiment [2], 70.7%; in [3] it was 59.5%; in [4], 49.5%; in experiment [5] it was 13.9%; in experiment [6] it was 47.2%. Besides, the growth in experiment [7] is 13.9%; in experiment [8], 32.9%; in experiment [9] it was 39.2%.
